Data published in ChEMBL document CHEMBL3433997, “St. Jude Leishmania screening dataset” (2016).

How the values were obtained:
Type in all cases: functional
[1] = molecular target: Solute carrier family 2, facilitated glucose transporter member 1 (Homo sapiens) (UniProt P11166); assay: ST_JUDE_LEISH: Cytotoxicity at 2uM final concentration against transgenic Leishmania Mexicana promastigotes LmGLUT1 that are glucose transport deficient and complemented with the human glucose transporter GLUT1. Activity is measured by DNA content using SYBR green in vitro
[2] = molecular target: Hexose transporter 1 (Plasmodium falciparum) (UniProt O97467); assay: ST_JUDE_LEISH: Cytotoxicity at 2uM final concentration against transgenic Leishmania Mexicana promastigotes LmPfHT that are glucose transport deficient and complemented with the Plasmodium falciparum hexose transporter. Activity is measured by DNA content using SYBR green in vitro
[3] = molecular target: Glucose transporter (Leishmania mexicana) (UniProt O61059); assay: ST_JUDE_LEISH: Cytotoxicity at 2uM final concentration against transgenic Leishmania Mexicana promastigotes LmGT2 that are glucose transport deficient and complemented with the L. Mexicana glucose transporter 2. Activity is measured by DNA content using SYBR green in vitro

Chain of Solute carrier family 2, facilitated glucose transporter member 1 (Homo sapiens) (P11166 whole entry): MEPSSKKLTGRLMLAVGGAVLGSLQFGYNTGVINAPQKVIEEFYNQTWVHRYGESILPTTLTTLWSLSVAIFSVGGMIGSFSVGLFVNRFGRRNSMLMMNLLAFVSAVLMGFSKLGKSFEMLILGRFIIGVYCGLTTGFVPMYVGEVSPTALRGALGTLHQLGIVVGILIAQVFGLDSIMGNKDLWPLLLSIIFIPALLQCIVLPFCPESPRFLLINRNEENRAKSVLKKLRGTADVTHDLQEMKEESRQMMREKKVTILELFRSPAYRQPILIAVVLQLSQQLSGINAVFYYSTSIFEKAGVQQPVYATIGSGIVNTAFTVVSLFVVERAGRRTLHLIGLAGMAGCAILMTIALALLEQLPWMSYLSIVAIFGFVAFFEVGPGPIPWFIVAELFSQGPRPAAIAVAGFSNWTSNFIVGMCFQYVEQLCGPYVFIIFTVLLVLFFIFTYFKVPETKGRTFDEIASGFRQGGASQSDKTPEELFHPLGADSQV

Structure (SMILES) | inhibition [1] | inhibition [2] | inhibition [3]
O=C(/C=C/c1ccc(Cl)c(Cl)c1)NCCCCCN1CCC(NC(=O)Nc2ccc(C(F)(F)F)cc2)CC1 | 8.19% | 8.67% | 8.81%
Fc1ccc(CNc2ncc(-c3ccsc3)c(-c3nccs3)n2)cc1 | 0.01% | 4.04% | 0.95%
COc1ccc2nccc([C@@H](O)CN3CCC(NC(=O)Cc4cccc5c(Br)cccc45)CC3)c2c1 | 14.1% | 9.54% | 10.9%
CC1(C)N=C(N)N=C(N)C1c1ccc(Cl)cc1 (centres undefined) | 4.19% | 5.72% | 3.51%
CCCCCCCCn1c2c(c(=N)c3c1CCC3)CCCC2 | 94.4% | 95.9% | 92.6%
CC1(C)N=C(N)N=C(N)N1OCc1cc2ccccc2cc1CON1C(N)=NC(N)=NC1(C)C | 1.9% | 1.86% | 0.5%
CN1CCN(CCCCCNc2c3ccccc3nc3ccccc23)CC1 | 28% | 21.1% | 17.9%
CC(C)CC(NC(=O)c1ccc(F)cc1)C(=O)N[C@H](/C=N/N1CCNC1=O)CC(C)C (some centres undefined) | 3.16% | 4.41% | 3.66%
FC(F)(F)c1ccc2[nH]c(-c3ccc(-c4ccc(CNCCN5CCNCC5)cc4)cc3)nc2c1 | -1.44% | 0.13% | -1.25%
CCCC(=O)NC(c1ccc(C(C)C)cc1)c1ccc2cccnc2c1O (centres undefined) | 2.04% | 3.11% | 0.65%
CCOc1ccccc1NC(=O)C(Sc1nc(C)cc(C)c1C#N)c1ccccc1 (centres undefined) | 6.11% | 3.77% | 6.45%
CCN1CCN(c2ccc(Nc3ccnc4ccc(Br)cc34)cc2)CC1 | 1.43% | 0.09% | -0.25%
COCC(C)n1c(SC(C)C(=O)Nc2cc([N+](=O)[O-])ccc2Cl)nc2ccccc2c1=O (centres undefined) | -1.22% | 1.55% | -1.16%
CSc1ccc(CN2CCC(NC(=O)c3ccc(-c4cccc(Cl)c4)s3)CC2)cc1 | 7.55% | 6.28% | 2.36%
CN1CCC(Oc2ccc(CN3CC[C@H](NC(=O)c4cc(F)cc(F)c4)C3)c3ccccc23)C1 (some centres undefined) | 7.53% | 1.81% | 3.76%
O=C(/C=C/c1ccc(Cl)c(Cl)c1)NCCCCCN1CCC(NC(=O)Nc2cccc(Cl)c2F)CC1 | -0.8% | -0.65% | -9.82%
CC(C)c1ccc(C=CC(=O)N2CCC(CCN3CCC(c4c[nH]c5ccccc45)CC3)CC2)cc1 | -1.34% | -1.09% | -0.06%

Structure (SMILES) | inhibition [1] | inhibition [2] | inhibition [3]
O=C(Nc1ccc(-c2ccc(-c3nc4cc(C(F)(F)F)ccc4[nH]3)s2)cc1)c1c[nH]cn1 | 3.09% | 7.24% | 8.27%
COc1ccc2c(=NN=Cc3ccccc3Cl)cc(C)[nH]c2c1 | 0.91% | 0.95% | 0.2%
Cn1c2c(c3ccccc31)CN(CCC1(c3ccc(Cl)c(Cl)c3)CN(C(=O)Cc3ccccc3)CCO1)CC2 (centres undefined) | 2.23% | 3.84% | -1.01%
Cc1cccc2nc(-c3ccc(-c4cccc(NC(=O)Nc5ccccc5)c4)cc3)[nH]c12 | 9.16% | 9.91% | 8.18%
Nc1c2c(nc3ccc(NC(=O)Cc4ccccc4)cc13)CCCC2 | 4.09% | 5.7% | 6.71%
Cc1cc(CNCC(CCNc2cc(=O)c3ccccc3[nH]2)NCc2cc(Br)cc(Br)c2)oc1C (centres undefined) | 4.51% | 2.43% | 3.29%
CC(C)CCNC(=N)c1ccc(OCCCCCOc2ccc(C(=N)NCCC(C)C)cc2)cc1 | 12.4% | 12.5% | 8.15%
COc1cc(NC(=O)c2cccs2)c(OC)cc1NC(=O)Nc1cccc(Cl)c1 | 3.28% | 3.25% | 2.28%
COC(=O)C(=C(C)C)N1C(=O)[C@@H](NC(=O)OCc2ccccc2)[C@H]1SS[C@@H]1[C@H](NC(=O)OCc2ccccc2)C(=O)N1C(C(=O)OC)=C(C)C | -2.06% | -0.42% | -1.05%
CN1CCN(c2cccc(-c3nnc(-c4cccc(OCC(=O)NCc5ccc(C(F)(F)F)cc5)c4)o3)c2)CC1 | 1.77% | 1.65% | 2.47%
Cc1nn(-c2cccc(C(F)(F)F)c2)c2sc(C(=O)NC3CCN(C(C)C)CC3)cc12 | 1.73% | -1.04% | 1.61%
CC(C)CNC(=O)c1cncc(-c2cccc(CNC3Cc4ccccc4C3)c2)c1 | 10.7% | 6.1% | 6.4%
CNC(=O)c1cnc(Nc2ccc(N3CCOCC3)cc2)nc1Nc1cccc(OC)c1 | -0.53% | -1.08% | -2.23%
CCC(O)(C#Cc1c(C)nc(N)nc1N)CC | 2.19% | 2.72% | -0.68%
c1cc(CN2CCC(CCN3CCCCC3)CC2)cc(-c2csc(-c3nc4ccccc4[nH]3)c2)c1 | 7.93% | 8.75% | 4.01%
O=C(Nc1cccc(N2CCC(NCc3cccnc3)CC2)c1)c1cccc(C(F)(F)F)c1 | 1.16% | 1% | -0.6%
